Bioassay records deposited in PubChem BioAssay by National Center for Advancing Translational Sciences (NCATS).
RECQ1 inh-1: blocks DNA unwinding by human RECQ1; P46063; RECQ1 DNA unwinding, red fluorescence kinetic read; Potency, µM (series often up to 57.3 µM), inactives show at the top dose activity, negative = inhibition, hits mostly inhibitors; 240,000 compounds, 0.54% hits;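 further: plate controls were vehicle for no effect and no enzyme for full effect; nearly all actives have a fitted effect of over 30% in size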
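50 nM RECQ1T1 preincubated 15 min with compound in Tris pH 8.0 buffer with MgCl2, DTT, Tween-20 and 2.5 ug/ml poly(dI-dC); started with 200 nM TAMRA/BHQ-2 forked duplex and 2 mM ATP. Unwinding read as fluorescence (525/598 nm), two reads 2 h apart.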
APE1 inh-1: blocks human APE1 abasic DNA cleavage | P27695 | recombinant APE1, TAMRA/BHQ-2 abasic DNA cleavage fluorescence | Potency, µM (highest dose often 65.8 µM), inactives show at the highest dose activity change, negative = inhibition, usual class: inhibitors | 350,000 compounds, 0.35% hits;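 further: plate controls were vehicle for no effect and reference inhibitor for full effect; nearly all actives have a fitted effect of over 55% in size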
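Readout is kinetic fluorescence (ex 525, em 598 nm) from cleavage of 50 nM TAMRA/BHQ-2 THF abasic duplex by 0.75 nM APE1, compound added 15 min beforehand at RT.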
L3MBTL1 inh: L3MBTL1 (human) inhibition; Q9Y468; AlphaScreen L3MBTL1–H3K9me1 peptide binding; Potency, µM (highest dose often 57.1 µM), inactives show at the highest dose activity, negative = inhibition, most hits filed as inhibitors; 230,000 compounds, 0.66% hits; AID 485360; further: nearly all actives have a fitted effect of over 60% in size
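AlphaScreen proximity signal between nickel-chelate acceptor and streptavidin donor beads (final 10 ug/mL) reports binding of 50 nM L3MBTL1 to 75 nM biotin-H3 K9me1 peptide; complex incubated with compounds 30 min at room temperature; cefsulodin titration as control.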
BLM inh-1: Bloom syndrome helicase (human) inhibition | P54132 | recombinant BLM DNA unwinding, fluorescence dequenching | Potency, µM (series often up to 56.1 µM), for inactives: top-dose activity change, negative = inhibition, most hits filed as inhibitors | 350,000 compounds, 0.2% hits | AID 2528;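 further: plate controls were vehicle for no effect and no enzyme for full effect; nearly all actives have a fitted effect of over 35% in size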
DNA dye displace: displaces fluorescent dye from DNA, flagging APE1 artifacts; shares compounds with APE1 inh-1; DNA fluorescent dye displacement counterscreen, fluorescence; Potency, µM (titrated, usually from 28.5 µM), for inactives: at the top dose activity change, negative = inhibition, usual class: inhibitors; 480 compounds, 7% hits; AID 2564;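 further: loss of thiazole orange fluorescence as the dye is displaced from duplex DNA; 0% = ThO with dsDNA and no compound and -100% = ThO without dsDNA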
EndoIV counter: blocks E. coli endonuclease IV DNA cleavage | E. coli Endo IV, fluorogenic AP-site DNA cleavage | shares compounds with APE1 inh-1 | Potency, µM (highest dose often 27.1 µM), for inactives: at the top dose activity change, negative = inhibition, hits mostly inhibitors | 560 compounds, 4% hits | AID 2565;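 further: plate controls were uninhibited enzyme wells for no effect and no enzyme buffer wells for full effect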
APE1 inh-2: confirmation of inhibitors of human APE1 endonuclease; shares compounds with APE1 inh-1; purified APE1, fluorogenic abasic-site DNA cleavage; Potency, µM (doses to about 57.1 µM), for the others: top-dose activity change, negative = inhibition, most hits filed as inhibitors; 750 compounds, 44% hits; further: nearly all actives have a fitted effect of over 30% in size
APE1 FP: APE1 (human) DNA binding inhibition, fluorescence polarization. shares compounds with APE1 inh-1. APE1 binding to TAMRA-labelled double-stranded DNA, fluorescence polarization displacement. Potency, µM (titrated, usually from 28.5 µM), for inactives: at the top dose activity, negative = inhibition, usual class: inhibitors. 480 compounds, 7% hits. AID 2573
BLM inh-2: BLM (human) helicase inhibition, confirmation; shares compounds with BLM inh-1; BLM DNA unwinding, fluorescence quenching, biochemical; AID 2585; Potency, µM, without a hit: max response, negative = inhibition, actives largely listed as inhibitors; 220 compounds, 40% hits;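 further: strand separation dequenches TAMRA so unwinding raises red fluorescence; series mostly up to about 69 µM; nearly all actives have a fitted effect of over 45% in size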
RECQ1 conf: confirmation of human RECQ1 helicase inhibitors; shares compounds with RECQ1 inh-1; RECQ1 helicase DNA unwinding, fluorescence; Potency, µM (doses to about 229 µM), without a hit: at the highest dose activity change, negative = inhibition, usual class: inhibitors; 610 compounds, 28% hits; further: nearly all actives have a fitted effect of over 45% in size
ADP FP counter: displaces ADP in a fluorescence polarization counter-screen for RECQ1 hits | shares compounds with RECQ1 inh-1 | ADP fluorescence polarization displacement counterscreen | Potency, µM (top dose mostly 228 µM), for inactives: at the highest dose activity change, negative = inhibition, most hits filed as inhibitors | 530 compounds, 27% hits; further: nearly all actives have a fitted effect of over 45% in size
RECQ1 inh-2: blocks human RECQ1 DNA unwinding; shares compounds with RECQ1 inh-1; recombinant RECQ1 DNA unwinding, red fluorescence; Potency, µM (series often up to 119 µM), for the others: at the top dose activity, negative = inhibition, hits mostly inhibitors; 1,100 compounds, 15% hits; AID 504841; further: nearly all actives have a fitted effect of over 50% in size
* hit, by the source's call; i = inactive; ? = inconclusive; · = no result given; ! = not confirmed by another sample; [ ] = another dose, or the depositor's remark. Most compounds without a hit are left out; they make up all but 0.78% or so of the library. The call rests on the fitted dose curve; in most records, active means well fitted curve in the direction sought with a large enough effect; inconclusive means small, poorly fitted or top-dose-only effect, or another doubt; inactive means no such curve, though single readings can be large; an effect the other way counts as inactive or inconclusive. Unless noted, on the % scale 0 is the no-effect control and ±100 the full control effect; potency means the concentration at half of the fitted maximal effect.

SMILES | RECQ1 inh-1 | APE1 inh-1 | L3MBTL1 inh | BLM inh-1 | DNA dye displace | EndoIV counter | APE1 inh-2 | APE1 FP | RECQ1 conf | ADP FP counter | RECQ1 inh-2 | others
CCN(CC)S(=O)(=O)c1ccc2c(c1)nc(CCC(=O)O)n2CC | i | -1% | 11% | 4% | · | · | · | · | 10% | 5% | ·
Cc1ccc2c(=O)c3ccccc3n(CCCN)c2c1C | 32µM*! | 4.5µM*! | · | 29% | 14µM* | -91%[57.1 µM] | 8.9µM* | -80%[57.1 µM] | · | · | 18µM*
C[C@@]1(C(=O)O)NCCc2cc(O)c(O)cc21 | 2.5µM* | 1.8µM* | · | 8.9µM* | -12%[57.1 µM] | 161%[57.1 µM] | -2% | 20%[57.1 µM] | -58% | ? | ·
CCOC(=O)c1ccc(CC(=O)c2oc3cc(O)ccc3c2C)o1 | -4% | -3% | -11% | -14% | · | · | · | · | · | · | ·
Cc1cc(O)c(Oc2cc(C)cc(O)c2O)c(O)c1 | 13µM* | 10µM* | -2% | -4% | 5% | 77% | ? | 6% | · | · | ?
CS(=O)(=O)C1=NSC2=NC(=O)/C(=C\c3cccn3-c3ccc(Cl)cc3)C(=N)N21 | -20% | ? | -25% | ? | · | · | 14µM* | · | · | · | ·
O=C(O)C1C2C=CC(C2)C1C(=O)NCc1cccs1 (configuration not stated) | i | ? | -1% | -3% | · | · | ? | · | · | · | ·
CCc1nnc(NC(=O)c2cc(-c3ccccn3)nc3ccccc23)s1 | -11% | 15% | -18% | 0% | · | · | · | · | · | · | ·
O=c1cc(-c2ccc(O)cc2)oc2cc(O)c(C3OC(CO)C(O)C(O)C3O)c(O)c12 (configuration not stated) | ? | 7.1µM* | 16µM* | -16% | -10% | -1% | 13µM* | 2% | · | · | 50µM*
O=C1c2ccccc2C(=O)N1/N=C/c1ccc(O)c(O)c1O | 6.3µM* | 0.71µM* | · | -24% | -10% | 73% | ? | 4% | ? | 35µM* | ·
CCOC(=O)C(=CNc1ccc(-c2ccco2)c(Cl)c1)C(=O)OCC | ? | -3% | -18% | -13% | · | · | · | · | · | · | -27%
NCCc1ccc(O)c(O)c1 | 14µM* | 0.56µM* | 2% | -10% | -3%[57.1 µM] | 110%[57.1 µM] | ? | ? | ? | 89µM* | ·
O=C(N/N=C/c1c[nH]c2ccccc12)c1cc(-c2ccc(-c3ccccc3)cc2)n[nH]1 | -13% | 9% | -1% | -5% | · | · | · | · | · | · | ·
O=c1oc2ccccc2c(N2CCN(c3ccccc3F)CC2)c1CN1CCCC1 | · | · | · | 2% | · | · | · | · | · | · | ·
Oc1ccc(CNc2ccccc2)c2cccnc12 | -5% | 3% | ? | -7% | · | · | · | · | · | · | ·
CN(C)c1ccc(-c2nc(Nc3ccncc3)c3ccccc3n2)cc1 | ? | 5% | · | -13% | · | · | · | · | · | · | ?
CCn1c(CSc2nc3ccccc3s2)nnc1SCC(=O)c1ccc(O)c(O)c1 | 7.9µM* | 18µM* | · | -11% | ? | 151% | ? | 8% | 14%[114 µM] | ? | ?
Cc1ccc2c(c1)c(=O)c(S(=O)(=O)c1ccc(F)cc1)cn2CC(=O)Nc1ccc2c(c1)OCO2 | · | · | · | -5% | · | · | · | · | · | · | ·
Cc1ccccc1NS(=O)(=O)c1cc(C(=O)N2CCc3ccccc3C2)ccc1C | ? | -4% | -5% | -7% | · | · | · | · | · | · | -8%
O=C1CCCC2=C1C(c1ccco1)Nc1ccc3ccccc3c12 (configuration not stated) | 10µM* | 14µM* | 3.2µM* | -28% | -9% | 4% | 4µM* | ? | 25µM* | 50µM* | 16µM*
CC(C)Nc1cccnc1N1CCN(C(=O)c2cc3cc(NS(C)(=O)=O)ccc3[nH]2)CC1 | · | · | · | -5% | · | · | · | · | · | · | ·
Cc1cc(=O)n2[nH]c(-c3ccsc3-n3c(C)ccc3C)cc2n1 | 8.9µM* | 3.5µM* | · | 7.9µM* | -10% | 10% | ? | 3% | 50µM* | 32µM* | ?
O=C(NCC(c1ccco1)S(=O)(=O)c1cccs1)c1ccc(F)c(F)c1 (configuration not stated) | · | · | · | 0% | · | · | · | · | · | · | ·
COc1cccc(Nc2ncc3nc(-c4cc(F)cc(F)c4)c(=O)n(CCC#N)c3n2)c1 | ? | 18% | · | -5% | · | · | · | · | · | · | ?
COc1cc2c(ccc3cc(OC)c(OC)c(O)c32)cc1O | 11µM* | 0.71µM* | · | 25µM* | ? | ? | 0.63µM* | ? | 40µM* | 50µM* | ·
O=C(CSc1nccc(=O)[nH]1)N1N=C2/C(=C/c3ccco3)CCCC2C1c1ccco1 (configuration not stated) | 16µM* | 13µM* | -86% | 4% | -5% | 2% | 8.9µM* | -28% | ? | ? | ?
COc1ccc2nc(N3CCCCC3)c(C#N)cc2c1 | -3% | -3% | 227% | -9% | · | · | ? | · | · | · | ·
COc1ccc(C(=O)CC(=O)c2ccc(C(C)(C)C)cc2)cc1 | 32µM* | 8.9µM* | · | -15% | ? | -3%[57.1 µM] | 7.9µM* | ? | 13µM* | ? | ?
CC1(C)SC2C(N3C(=O)C(c4ccccc4)NC3(C)C)C(=O)N2C1C(=O)O (configuration not stated) | 14µM* | · | · | -7% | -8%[57.1 µM] | 14%[57.1 µM] | ? | ? | 89µM* | 32µM* | ·
O=C(O)c1ccc(N2C(=O)c3cccc4c(C(=O)O)ccc(c34)C2=O)cc1 | ? | 13µM* | 3.5µM* | -8% | -4% | 5% | ? | -95% | · | · | ?
